The values below come from PubChem BioAssay (NCATS).

Records with an inconclusive call do not appear. Values without a mark were called inactive. Active and inactive are the calls of the source. Calls come from the whole dose curve; as a rule, active = well fitted inhibition curve with a large enough effect in the repeat runs; inconclusive = weak or mixed curves; inactive = no such curve, though single readings can be large or run the other way.
% is set by controls: 0 for no effect and ±100 for the full control effect; potency is the fitted concentration of half-maximal effect.

Sequence of Cytochrome P450 2C9 (Homo sapiens) (P11712 whole entry, looked up): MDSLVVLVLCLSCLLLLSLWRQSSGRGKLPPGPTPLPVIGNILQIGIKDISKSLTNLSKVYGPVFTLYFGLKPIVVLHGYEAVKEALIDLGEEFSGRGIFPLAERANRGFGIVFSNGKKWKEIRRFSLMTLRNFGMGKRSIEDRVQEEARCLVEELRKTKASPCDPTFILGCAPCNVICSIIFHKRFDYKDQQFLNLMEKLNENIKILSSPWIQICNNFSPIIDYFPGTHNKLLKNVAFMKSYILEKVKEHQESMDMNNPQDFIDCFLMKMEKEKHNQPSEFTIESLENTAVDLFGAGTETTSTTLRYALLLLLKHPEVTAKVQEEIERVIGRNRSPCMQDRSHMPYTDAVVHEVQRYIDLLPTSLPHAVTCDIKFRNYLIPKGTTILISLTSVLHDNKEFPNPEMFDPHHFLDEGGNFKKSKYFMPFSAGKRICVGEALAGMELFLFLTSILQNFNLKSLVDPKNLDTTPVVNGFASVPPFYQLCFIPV

For the test, the target named is Cytochrome P450 2C9 (Homo sapiens) (UniProt P11712). As to the kind of experiment: Cytochrome P450 family 2 subfamily C member 9 (CYP2C9) small molecule antagonists: luciferase biochemical (cell-free) qHTS assay (AID 1645842). Note: nearly all actives have a fitted effect of over 55% in size. The settings on record: P450-Glo CYP2C9 enzyme assay, luciferin luminescence; series mostly up to 57.4 µM; activity change, negative = inhibition: at the top concentration. As to the method:
National Center for Advancing Translational Sciences [NCATS] Assay Overview: Cytochrome P450 (CYP) enzymes are membrane-bound hemeproteins that play a key role in metabolism of drugs and xenobiotics. Assaying the effect of chemicals on CYP isozymes is useful to minimize the adverse drug reactions and toxicities in drug development process. Chemical compounds were tested for their effect on CYP enzyme activities by using P450-Glo (TM) screening systems (Promega Corporation, Madison, WI). These systems provide a luminescent method containing proluciferin substrates and are converted to luciferin products by CYP isozymes. The luciferin products formed are detected with a luciferin detection reagent, and the amount of light produced is proportional to CYP activity. P450-Glo (TM) CYP2C9 screening system (Catalog. No. V9790) was used to detect the compounds that interfere in CYP2C9 activity.
Assay Protocol Summary: Two ul of enzyme-substrate mix supplemented with 0.4% Bovine Serum Albumin was dispensed into medium binding white/solid 1536-well plates (Greiner Bio-One North America Inc., Monroe, NC) using a Flying Reagent Dispenser (FRD, Aurora Discovery, San Diego, CA). […] The assay plates were incubated at room temperature for 10 min. Then 2 ul of NADPH regeneration solution was added to each well of the assay plates using an FRD and incubated at 37C for 1 h. The reaction was stopped by adding 4 ul of detection reagent using an FRD and after 20 min incubation at room temperature, the luminescence signal was measured using a ViewLux plate reader (Perkin Elmer, Shelton, CT). Data were expressed as relative luminescence units.
On the technique in general: qHTS replaces the single test concentration by a dilution series.
Consider `Cc1ncc(Cl)cc1NCc1ccc(C(=O)N[C@@H](CC2CCCC2)C(=O)NC2CC2)s1`, for which the Potency was 8.49 µM (active).

Take `COc1ccc(CNC(=O)C2CCCN(c3nnc(C)c4c(C)n(-c5ccc(C)cc5)nc34)C2)cc1` (stereo not given): the Potency is 2.68 µM (active).

`COc1ccc(NC(=O)Cn2ccn(-c3ccc(C)c(C)c3)c(=O)c2=O)cc1Cl`: the “activity change, negative = inhibition” value is 12%.

For `Cc1ccnc(NC(c2cc(C)ccc2O)c2ccc3cccnc3c2O)c1` (stereo not given), the Potency was 23.9 µM (active).

Consider `COc1ccc(NC(=O)CSc2ncc(-c3ccc(Cl)cc3)[nH]2)cc1OC`, for which the Potency is 0.849 µM (active).

With `COCCn1c(SCC(=O)Nc2ccc(F)c(Cl)c2)nc2c(oc3ccccc32)c1=O`, the Potency is 0.952 µM (active).

With `COc1ccc(-c2nc(SCC(=O)Nc3ccc4c(c3)OCO4)c(-c3ccc(OC)cc3)[nH]2)cc1`, the Potency is 0.849 µM (active).

For the molecule `COc1cccc(CNCc2cccn2-c2nnc(N3CCN(c4ccccc4)CC3)s2)c1`, the Potency was 9.52 µM (active).

With `C#C[C@]1(O)CC[C@@H]2[C@@H]3CCC4=CCCC[C@@H]4[C@H]3C(=C)C[C@@]21CC`, the Potency is 3.38 µM (active).

Consider `CCOC(=O)c1ccc(NC(=O)CCn2c(=O)c3cccn3c3cccnc32)cc1`, for which the Potency is 10.7 µM (active).

For `Cc1cc(OCCCSc2nc(-c3ccc(C(C)(C)C)cc3)nc3cc(=O)[nH]n23)ccc1Cl`, the Potency is 15.1 µM (active).

On to `CC(=O)c1ccc(NC(=O)C2CCN(c3nnc(C)c4c(C)n(-c5ccccc5)nc34)CC2)cc1`, for which the Potency is 7.56 µM (active).

As to `COC(=O)Cc1cccc(NC(=O)C2=C(C)NC(Nc3nc4ccccc4o3)=NC2c2ccccc2Cl)c1` (stereo not given), the Potency is 9.52 µM (active).

Take `C=Cc1ccc(Cn2c(SCC(=O)N3CCN(c4ccc(F)cc4)CC3)nc3ccccc32)cc1`: the Potency was 3.38 µM (active).

Take `Cc1ccc(C(=O)c2cn(CC(=O)Nc3ccc4c(c3)OCCO4)c3nc(C)ccc3c2=O)cc1`: the Potency was 9.52 µM (active).

With `Cc1cc(-n2c(SCc3ccccc3F)nc3[nH]ncc3c2=O)ccc1Cl`, the Potency was 23.9 µM (active).

`Cc1ccc(C)c(NC(=O)Cn2cc(C(=O)c3ccco3)c3ccccc32)c1`: the “activity change, negative = inhibition” value was 6.02%.

As to `COc1ccc(NC(=O)c2nc(SCc3ccc(F)cc3)ncc2Cl)cc1`, the Potency was 3.38 µM (active).

Turning to `Cc1ccc(Cn2c(SCc3ccc(C(=O)N4CCCCCC4)cc3)nc3ccncc32)cc1`, the “activity change, negative = inhibition” value was -0.447%.

On to `Cc1ccc(Cn2c(Cc3ccccc3)nc3ccccc32)cc1`, for which the Potency was 13.5 µM (active).

Turning to `COc1cc(C(c2c(C)[nH][nH]c2=O)c2c(C)[nH][nH]c2=O)ccc1OC(=O)c1cccc(C)c1`, the Potency was 12 µM (active).

For `CN1C(=O)c2ccccc2Sc2ccc(NC(=O)Cc3ccc(Cl)cc3)cc21`, the Potency is 12 µM (active).

Regarding `CCC(=O)N1CCc2cc(S(=O)(=O)NC(Cc3ccccc3)C(=O)NCc3cccc(OC)c3)ccc21` (stereo not given), the Potency is 12 µM (active).

As for `CCNC(=O)N1CCN(C(=O)c2cnc3cc(OC)ccc3c2N2CCC(C)(C#N)CC2)CC1`, the Potency was 2.39 µM (active).

For `COc1ccc(CCNC(=O)Cn2nc(C)c3c(C)n(-c4ccc(C)cc4)nc3c2=O)c(OC)c1`, the Potency was 8.49 µM (active).

`COc1ccc(-n2nc3c(N4CCCC(C(=O)NCc5ccc(C)cc5)C4)nnc(C)c3c2C)cc1` (stereo not given): the “activity change, negative = inhibition” value was 8.15%.

For `CCCOCc1cc(CN2CCN(c3ccccc3OC)CC2)c(O)c2ncccc12`, the Potency is 7.56 µM (active).

Consider `Cc1ccc(-n2ncc3c(NCCCn4ccnc4)ncnc32)cc1Cl`, for which the Potency is 0.601 µM (active).

As for `COc1ccc2c(CNCCc3ccccc3OC)c(C(=O)O)n(Cc3ccc(F)cc3Cl)c2c1`, the Potency was 12 µM (active).

As to `CN1C(=O)NC(Cc2c[nH]c3c(Cl)cccc23)C1=O` (stereo not given), the Potency was 13.5 µM (active).

Take `CNC(=O)c1ccc(CSc2nc3ccncc3n2Cc2ccc(C)cc2)cc1`: the Potency was 7.56 µM (active).

For `CC(=O)c1ccc(NC(=O)Cn2cc(S(=O)(=O)Cc3ccccc3Cl)c3ccccc32)cc1`, the Potency was 1.69 µM (active).

For `COC(=O)c1c(SCC(=O)Nc2cc(C)cc(C)c2)[nH]c2ccccc2c1=O`, the Potency was 21.3 µM (active).

Take `C[C@H](O[C@H]1OCCN(Cc2n[nH]c(=O)[nH]2)[C@H]1c1ccc(F)cc1)c1cc(C(F)(F)F)cc(C(F)(F)F)c1`: the Potency was 9.52 µM (active).

For the molecule `CC1(C#N)CCN(c2c(C(=O)N3CCC(C(=O)C4CC4)CC3)cnc3cc(F)c(F)cc23)CC1`, the Potency is 9.52 µM (active).

For `O=C(CSc1nnc(-c2cccc(F)c2)c(-c2cccc(F)c2)n1)NC1CCCCC1`, the Potency was 1.51 µM (active).

With `CC1=C(C(=O)Nc2cc(C(=O)O)ccn2)C(c2ccc(F)cc2Cl)N=C(Nc2nc3ccc(F)cc3o2)N1` (stereo not given), the Potency was 23.9 µM (active).

Turning to `Cc1ccc(Cn2ccnc2SCC(=O)Nc2nc3ccccc3s2)cc1`, the Potency was 8.49 µM (active).

Turning to `Cc1cc(Cl)ccc1NC(=O)CCCn1nc(C)c2c(C)n(-c3ccccc3)nc2c1=O`, the Potency is 13.5 µM (active).

Turning to `CC1=CC(O)=NS(=O)(=O)O1`, the “activity change, negative = inhibition” value is 1.75%.
